In PubChem BioAssay:
Values joined by “and” are separate entries in the source; they are usually repeats but may differ in a detail not shown here. Identical values can stand only once. Active and inactive are the calls of the source. Unless noted, no stated cut-off is given here; in the data, active means parasite load remaining mostly below about 12% (no sharp cut-off); inactive means mostly above about 10%.

Legend:
[1] = liver-stage malaria parasite growth inhibition, primary screen, cell-based, HepG2, luciferase luminescence, HepG2 viability (AID 624349);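 further: 100% = mean of DMSO negative control wells on the same plate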; conditions: P. berghei liver stage in HepG2, luciferase luminescence, concentration not given here; parasite load remaining: stronger effect = lower value; viability: measured here: HepG2 viability without parasites
[2] = stimulators of nuclear beta-catenin in C2C12, primary screen, imaging, WNT3A-conditioned medium, mouse C2C12, NPC library (AID 1117326; in the data active means nuclear beta-catenin stimulation mostly above about 4.2%, no sharp cut-off; inactive means mostly below about 10%; further: reference of the scale not given here); conditions: stronger effect = higher value
[3] = stimulators of insulin release from INS-1E, primary screen, cell-based, 5 mM glucose, NPC library (AID 1117329;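 active means compound raises insulin release from rat beta cells at 5 mM glucose, no numeric limit stated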; further: reference of the scale not given here); conditions: rat INS-1E insulin secretion, at 10 µM, stronger effect = higher value
[4] = growth inhibition of GSK3B-pretreated HCT116 cells – cell-based, CellTiter-Glo, 0.2 to 20 µM (AID 1117336;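 active means compounds lowering colon cancer cell viability after pretreatment blocking the GSK3B kinase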); conditions: HCT116 viability after GSK3B inhibitor, at 20 µM, stronger effect = higher value
[5] = inhibition of endothelial tube formation, primary screen, imaging, VEGF stimulated, CD31 staining, tube area, NPC library (AID 1117340;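 active means compound that reduces growth-factor-driven endothelial tube area in a mixed cell culture, no cutoff stated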); conditions: VEGF-stimulated ADSC/ECFC co-culture, at 10 µM, stronger effect = higher value
[6] = glucagon-like peptide 1 release enhancers, primary assay, NCI-H716 cell line, NPC library (AID 1117341;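 active means compound raises GLP1 secretion from the human gut endocrine cells, with no numeric limit stated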; further: reference of the scale not given here); conditions: NCI-H716 cells, at 10 µM, stronger effect = higher value
[7] = HCT116 colon cancer cell growth inhibition, primary screen, CellTiter-Glo luminescence, NPC library (AID 1117342;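 active means compounds that lower survival of HCT116 colon cancer cells in the luminescence readout, no numeric limit stated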); conditions: at 20 µM (top of the series)
[8] = CellTiter-Glo luminescent readout of SW480 viability loss, NPC library primary (AID 1117343;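 active means compounds that lower viability of the colon cancer cells in the luminescence readout, with no numeric limit stated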); conditions: CellTiter-Glo luminescence; at 20 µM (top of the series)
[9] = decreased DLD-1 cellular survival, CellTiter-Glo luminescent readout, NPC compound collection, primary HTS (AID 1117346;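 active means compounds that lower survival of DLD-1 colon cancer cells in the luminescence readout, no cutoff given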); conditions: DLD-1 viability, CellTiter-Glo luminescence; at 20 µM (top of the series)
[10] = molecular target: 6-phosphogluconate dehydrogenase, decarboxylating (Homo sapiens) (UniProt P52209); assay: 6PGD enzyme inhibitors, primary screen, biochemical, human, recombinant enzyme, NADPH absorbance (AID 1159550;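 active means at least 20% inhibition of 6-phosphogluconate dehydrogenase activity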); conditions: recombinant 6PGD, NADPH absorbance 341 nm; at 10 µM; stronger effect = higher value
Sequence of 6-phosphogluconate dehydrogenase, decarboxylating (Homo sapiens) (P52209 whole entry, looked up): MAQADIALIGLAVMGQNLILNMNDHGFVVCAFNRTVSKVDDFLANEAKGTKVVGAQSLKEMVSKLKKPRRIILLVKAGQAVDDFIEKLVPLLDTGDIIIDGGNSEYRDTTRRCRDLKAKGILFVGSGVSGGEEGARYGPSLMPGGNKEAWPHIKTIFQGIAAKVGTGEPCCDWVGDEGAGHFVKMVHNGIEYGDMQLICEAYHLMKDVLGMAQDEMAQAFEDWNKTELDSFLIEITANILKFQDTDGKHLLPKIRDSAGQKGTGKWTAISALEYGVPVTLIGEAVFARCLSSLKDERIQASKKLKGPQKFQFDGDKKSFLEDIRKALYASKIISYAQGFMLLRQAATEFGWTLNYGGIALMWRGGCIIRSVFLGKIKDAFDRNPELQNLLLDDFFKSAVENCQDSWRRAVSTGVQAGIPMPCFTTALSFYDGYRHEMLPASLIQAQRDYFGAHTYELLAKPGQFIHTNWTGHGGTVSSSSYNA

Structure (SMILES)	parasite load remaining [1]	viability [1]	nuclear beta-catenin stimulation ([2]; at 10 µM)	nuclear beta-catenin stimulation ([2]; stimulation, at 2 µM) [%]	insulin secretion stimulation [3]	viability decrease [4]	tube area decrease [5]	GLP1 secretion stimulation [6]	inhibition of viability [7]	viability decrease (inhibition) [8]	viability decrease (inhibition) [9]	inhibition [10]
COc1cc(N)c(Cl)cc1C(=O)NC1CCN(Cc2ccccc2)CC1	50.5% (inactive) and 24.1% (inactive) and 67.3% (inactive)	116% and 86.9% and 74.5%	3.1% (inactive)	0.9	9.3% (inactive)	-6.7% (inactive)	5.3% (inactive)	-0.7% (inactive)	38.2% (inactive)	26.2% (inactive)	6.4% (inactive)	-7.99% (inactive)
CC(C(=O)O)c1ccc2c(c1)[nH]c1ccc(Cl)cc12 (stereo not drawn)	138% (inactive) and 52% (inactive)	73.1% and 91.7%	-0.6% (inactive)	1.1	0.1% (inactive)	6.1% (inactive)	17.9% (inactive)	4.6% (inactive)	1.67% (inactive)	36% (inactive)	14.1% (inactive)	-6.34% (inactive)
CCCOc1ccc2nc(NC(=O)OC)[nH]c2c1	150% (inactive) and 18.1% (inactive) and 53.4% (inactive)	91% and 99.5% and 84%	77% (active)	60.9	1.2% (inactive)	27% (inactive)	107% (active)	-1.2% (inactive)	57.5% (active)	14.3% (inactive)	38.1% (inactive)	2.75% (inactive)
CCN(CC)CCNC(=O)COc1ccc(OC)cc1	–	–	0.5% (inactive)	1.9	1.8% (inactive)	-5.3% (inactive)	-8.1% (inactive)	2.1% (inactive)	-18.7% (inactive)	22.1% (inactive)	-6.15% (inactive)	-14.6% (inactive)
CC[N+](C)(C)Cc1ccccc1Br	80.1% (inactive)	101%	-0.9% (inactive)	0.3	2.5% (inactive)	-18.7% (inactive)	10% (inactive)	-3% (inactive)	27.2% (inactive)	-1.6% (active)	10.8% (inactive)	-1.68% (inactive)
CCC[C@H](N[C@@H](C)C(=O)N1[C@H](C(=O)O)C[C@@H]2CCCC[C@@H]21)C(=O)OCC	98.2% (inactive) and 68.9% (inactive) and 42.7% (inactive)	70.3% and 83% and 98.6%	1.3% (inactive)	0.5	2.3% (inactive)	-3% (inactive)	14.1% (inactive)	-2.9% (inactive)	18.1% (inactive)	0% (inactive)	6% (inactive)	-5.32% (inactive)
CCCCCCc1ccc(O)cc1O	87.3% (inactive) and 55.4% (inactive)	71.9% and 91.6%	7.5% (inactive)	2.1	9.8% (inactive)	65.4% (active)	30.7% (inactive)	4.2% (inactive)	41.8% (inactive)	84.1% (active)	56.2% (active)	-8.5% (inactive)
CC(=O)NO	102% (inactive) and 55.8% (inactive)	71.8% and 93.7%	0% (inactive)	0.9	5.1% (inactive)	30.9% (inactive)	11.1% (inactive)	10.8% (active)	10.6% (inactive)	69.2% (active)	56% (active)	-9.51% (inactive)
O=C1c2c(O)cccc2Cc2cccc(O)c21	94% (inactive) and 68.1% (inactive)	73% and 78.8%	-3.3% (inactive)	-2	0.8% (inactive)	38.5% (inactive)	108% (active)	-2.2% (inactive)	30.9% (inactive)	61.6% (active)	53.6% (active)	-1.39% (inactive)
OC[C@H]1O[C@@H](Oc2ccc(O)cc2)[C@H](O)[C@@H](O)[C@@H]1O	102% (inactive)	72.2%	-2.1% (inactive)	1	-0.6% (inactive)	-2.2% (inactive)	1% (inactive)	-2.9% (inactive)	-1.8% (inactive)	2.3% (active)	-10.8% (inactive)	17.9% (inactive)
CC(=O)[C@@]1(O)CC[C@H]2[C@@H]3C[C@H](C)C4=CC(=O)C=C[C@]4(C)[C@@]3(F)[C@@H](O)C[C@@]21C	127% (inactive)	102%	2.3% (inactive)	0.2	-1.1% (inactive)	-45.9% (inactive)	-16% (inactive)	-0.3% (inactive)	-1.33% (inactive)	-18.3% (inactive)	-7.2% (inactive)	15.2% (inactive)
Nc1nc2c(c(=O)[nH]1)N(C=O)C(CNc1ccc(C(=O)N[C@@H](CCC(=O)O)C(=O)O)cc1)CN2 (stereo partly drawn)	101% (inactive) and 95.5% (inactive) and 64.5% (inactive)	96.6% and 70.1% and 99.2%	1.7% (inactive)	4.1	3.9% (inactive)	19.3% (inactive)	1.3% (inactive)	0.8% (inactive)	-11.6% (inactive)	24.4% (inactive)	-9.9% (inactive)	-1.29% (inactive)
Cc1cc(=O)[nH]c(=S)[nH]1	70.4% (inactive)	92%	-1.2% (inactive)	-0.4	-0.5% (inactive)	0.65% (inactive)	-25.4% (inactive)	1.6% (inactive)	-2.3% (inactive)	11.6% (inactive)	0.15% (inactive)	-2.01% (inactive)
CC[C@]12CCCN3CCc4c(n(c5ccccc45)[C@@](O)(C(=O)OC)C1)[C@@H]32	27.1% (inactive) and 109% (inactive)	48.5% and 87%	-2.1% (inactive)	-0.6	-1.7% (inactive)	-2.5% (inactive)	25.6% (inactive)	-2.6% (inactive)	-43.9% (inactive)	0.1% (inactive)	-31.5% (inactive)	-2.98% (inactive)
O=C(N[C@H](CO)[C@H](O)c1ccc([N+](=O)[O-])cc1)C(Cl)Cl	29.9% (inactive) and 25.5% (inactive)	46.7% and 63%	-0.9% (inactive)	-0.3	1.8% (inactive)	-11.1% (inactive)	12.5% (inactive)	-4.2% (inactive)	-1.7% (inactive)	-0.7% (inactive)	-7% (inactive)	15.5% (inactive)
O=C(COc1ccc(Cl)cc1)N1CCN(Cc2ccc3c(c2)OCO3)CC1	33.6% (inactive) and 155% (inactive) and 109% (inactive)	49.1% and 91.8% and 89.5%	1% (inactive)	-0.3	2.3% (inactive)	54% (active)	3.4% (inactive)	0.1% (inactive)	53.7% (active)	56.1% (active)	52.6% (active)	11.5% (inactive)
O=C(O)c1ccccc1OP(=O)(O)O	79.1% (inactive) and 102% (inactive)	101% and 71.6%	0.8% (inactive)	2.9	0.8% (inactive)	-21.3% (inactive)	-18.8% (inactive)	1.7% (inactive)	1.07% (inactive)	6.6% (inactive)	-7.1% (inactive)	-2.26% (inactive)
Nc1ccc(S(=O)(=O)NC(=O)c2ccccc2)cc1	105% (inactive) and 86.8% (inactive) and 33.6% (inactive)	105% and 73% and 95.8%	1.5% (inactive)	1.1	-1.7% (inactive)	-10.1% (inactive)	-16.9% (inactive)	0.6% (inactive)	0.2% (inactive)	-9.5% (inactive)	-14.3% (inactive)	-6.69% (inactive)
COC(=O)N/N=C/c1c[n+]([O-])c2ccccc2[n+]1[O-]	174% (inactive) and 86.3% (inactive) and 64.3% (inactive)	93.9% and 108% and 125%	1.7% (inactive)	5.8	1.9% (inactive)	18.7% (inactive)	22.2% (inactive)	5.7% (inactive)	-3% (inactive)	-10.2% (inactive)	-4.9% (inactive)	11.2% (inactive)
Nc1ccc(C(=O)Oc2ccccc2)c(O)c1	67.6% (inactive)	172%	0.2% (inactive)	2.9	0.9% (inactive)	-26.7% (inactive)	4.5% (inactive)	0.7% (inactive)	3% (inactive)	-17.2% (inactive)	17.2% (inactive)	-7.23% (inactive)
O=C(O)c1ccc(S(=O)(=O)N(Cl)Cl)cc1	101% (inactive) and 53.6% (inactive)	75.7% and 97.7%	0.3% (inactive)	1.7	1.2% (inactive)	-8.9% (inactive)	-29.4% (inactive)	0% (inactive)	8.13% (inactive)	16.9% (inactive)	-6.9% (inactive)	13.4% (inactive)
Nc1c2ccccc2nc2ccccc12	23.3% (inactive) and 22.9% (inactive)	78.7% and 67.3%	21.1% (inactive)	0.1	39.7% (active)	49.2% (active)	81.5% (active)	11.4% (inactive)	105% (active)	107% (active)	49% (active)	-6.58% (inactive)
CN1CCCN=C1COC(=O)C(O)(c1ccccc1)C1CCCCC1 (stereo not drawn)	69.1% (inactive) and 57.9% (inactive)	80.4% and 101%	3% (inactive)	1.9	16.3% (inactive)	-83% (inactive)	-29% (inactive)	4.8% (inactive)	19.6% (inactive)	67.3% (active)	33.9% (inactive)	6.35% (inactive)
CC(=O)Nc1ccccc1	92.8% (inactive) and 37.4% (inactive)	71.9% and 93.5%	5.2% (inactive)	1.4	1% (inactive)	-5.1% (inactive)	-10.1% (inactive)	2.1% (inactive)	2.3% (inactive)	25.2% (inactive)	3.55% (inactive)	-5.03% (inactive)
COc1cc(NS(=O)(=O)c2ccc(N)cc2)ncn1	84.2% (inactive) and 61.4% (inactive) and 48% (inactive)	97.9% and 64.7% and 90.8%	3% (inactive)	3.5	4.3% (inactive)	16.8% (inactive)	1.4% (inactive)	-4.1% (inactive)	3.43% (inactive)	-10.6% (inactive)	3.8% (inactive)	-1.56% (inactive)
